High-throughput results deposited in PubChem BioAssay by National Center for Advancing Translational Sciences (NCATS).
The list is not random: actives were taken first. Their share in the collection is about 1.8%.
CtBP-E1A inh – qHTS Assay for Inhibitors of the CtBP/E1A Interaction; CtBP / adenovirus E1A interaction (AlphaScreen); AlphaScreen GST-E1A/His-CtBP binding, 1536-well; stronger effect = lower value; activity change, % (test concentration not listed); 340,000 tested, 0.49% active; AID 651724, 2012
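Homogeneous bead-based format: GST-tagged E1A captured on glutathione donor beads, His-tagged CtBP on nickel acceptor beads; compounds precede bead addition by 2 h at 37 °C.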
Six1-Eya2 blk – qHTS Assay for Inhibitors of the Six1/Eya2 Interaction | 360,000 tested, 0.56% active | activity change, % (test concentration not listed) | AlphaScreen GST-Six1/His-Eya2 binding, biochemical; stronger effect = lower value | AID 651725, 2012
Target sequence (O00167 whole entry, looked up): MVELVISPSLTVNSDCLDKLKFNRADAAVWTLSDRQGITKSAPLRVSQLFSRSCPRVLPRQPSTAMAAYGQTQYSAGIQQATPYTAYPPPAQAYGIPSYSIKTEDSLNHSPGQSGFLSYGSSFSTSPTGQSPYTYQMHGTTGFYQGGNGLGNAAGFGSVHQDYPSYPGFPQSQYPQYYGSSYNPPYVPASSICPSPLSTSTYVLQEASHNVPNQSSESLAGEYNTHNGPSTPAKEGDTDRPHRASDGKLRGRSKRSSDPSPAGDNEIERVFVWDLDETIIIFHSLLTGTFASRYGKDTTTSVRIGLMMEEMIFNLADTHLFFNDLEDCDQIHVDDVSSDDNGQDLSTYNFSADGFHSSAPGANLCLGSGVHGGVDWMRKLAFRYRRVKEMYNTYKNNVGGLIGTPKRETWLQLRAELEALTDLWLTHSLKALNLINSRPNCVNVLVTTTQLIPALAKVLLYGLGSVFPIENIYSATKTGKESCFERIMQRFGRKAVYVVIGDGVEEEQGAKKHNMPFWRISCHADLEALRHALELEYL
Target sequence (Q15475 whole entry, looked up): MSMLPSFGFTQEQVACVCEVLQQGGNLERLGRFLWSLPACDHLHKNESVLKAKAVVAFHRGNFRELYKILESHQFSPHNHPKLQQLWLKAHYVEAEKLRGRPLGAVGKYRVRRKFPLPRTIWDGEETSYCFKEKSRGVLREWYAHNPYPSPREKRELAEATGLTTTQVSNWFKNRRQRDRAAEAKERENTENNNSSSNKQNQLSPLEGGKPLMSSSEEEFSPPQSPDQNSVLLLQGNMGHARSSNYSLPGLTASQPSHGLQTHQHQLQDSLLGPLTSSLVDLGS
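Six1/Eya2 binding was read as AlphaScreen signal after compounds were pinned into GST-Six1 plus His-tagged Eya2 (5X stock 250/500 nM) in pH 8.0 Tris/NaCl/TCEP buffer, beads added, then incubated 1 h, 37 C, dark.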
Akt phos inh – HTS Assay for Inhibitors of Akt Phophorylation: Primary Screen | activity change, % for hits at 50 µM | 360,000 tested, 0.32% active | Neuro2A IGF-stimulated pAkt S473 HTRF, 20 min; stronger effect = lower value | AID 651550, 2012; in the data active = activity change below about -80%; inconclusive = mostly about -51% to -80%
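Neuro2A cells (4,500/well, DMEM with 0.5% FBS) were treated with compound at a single 50 µM final concentration, stimulated with 6 nM IGF for 20 min at 37 °C, and lysed. Phospho-Akt Ser473 was read by HTRF as 665/615 ratio ×10^4.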
PI4K2A block – qHTS for small molecular inhibitors of PI4K2A | purified PI4K2A, ADP-Glo luminescence, 1 h; stronger effect = lower value | activity change, negative = inhibition, % at 76.9 µM | 420,000 tested, 0.13% active; in the data active = activity change below about -50%; inconclusive = mostly about -30% to -49%;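 note: -100% = wells without enzyme as full effect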
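ADP-Glo luminescence measured ADP generated by PI4K2A enzyme (4 ug/mL before mixing) with 1.2 mM PI substrate (pre-mix) and 300 microM ATP (pre-mix). Tris pH7.5 buffer with MgCl2, Triton X-100; 1 h reaction at ambient temperature.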
PI5P4Ka inh – qHTS for Inhibitors of phosphatidylinositol 5-phosphate 4-kinase (PI5P4K); max response, %; 330,000 tested, 1.2% active; PI5P4Kalpha enzyme, ADP-Glo luminescence, 60 min; stronger effect = lower value; active = max response of -50% or lower; inconclusive = between -30% and -50%; inactive = -30% or higher; note: value at the top dose of about 77 µM
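qHTS, 1536-well: enzyme/substrate mix, compound by pin tool, 5 microM ATP final; RT 60 min; ADP-Glo reagents 1 (45 min) then 2 (30 min); luminescence.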
* marks the source's active call; other numbers are inactive results; ! = a repeat was not active. Cut-off read from the data, not from the text of the source, unless noted: active = activity change below about -65%; inconclusive = mostly about -30% to -63%; inactive = weaker than that. Unless noted, % is set by controls: 0 for no effect and ±100 for the full control effect.

What do the screens show for `CCCCOC(=O)c1ccc(-c2ccc(/C=N/NC(=S)NCC)o2)cc1`?
CtBP-E1A inh: -4.5; Six1-Eya2 blk: 2.3; Akt phos inh: inactive; PI4K2A block: 11.2

How did CC1CCC(C(C)C)C(OC(=O)CSc2nc(N)cc(=O)[nH]2)C1 (configuration not stated) do in these assays?
CtBP-E1A inh: -1.0; Six1-Eya2 blk: -1.0; Akt phos inh: inactive; PI4K2A block: 0.1

Results for O=C(CSc1ncnc2c1oc1ccccc12)Nc1cccc(Cl)c1 ?
CtBP-E1A inh: 6.4; Six1-Eya2 blk: 3.1; Akt phos inh: -108.4%*; PI4K2A block: 1.5; PI5P4Ka inh: 0.7

How did O=C1c2c(O)ccc(O)c2C(=O)c2c(NCCNCCO)ccc(NCCNCCO)c21 do in these assays?
CtBP-E1A inh: -81.7*; Six1-Eya2 blk: -84.9*!; Akt phos inh: inactive; PI4K2A block: inconclusive; PI5P4Ka inh: -66.2*!

What do the screens show for `COc1ccccc1C(NC(C)=O)c1cc(Cl)c2cccnc2c1O` (configuration not stated)?
CtBP-E1A inh: inconclusive; Six1-Eya2 blk: inconclusive; Akt phos inh: inactive; PI4K2A block: 3.8; PI5P4Ka inh: 4.2

Results for Cc1cc(C(=O)NCC2COc3ccccc3O2)c2ccccc2n1 (configuration not stated) ?
CtBP-E1A inh: -0.6; Six1-Eya2 blk: -2.3; Akt phos inh: inactive; PI4K2A block: -3.9; PI5P4Ka inh: 1.9

What do the screens show for `O=C(O)CC(C(=O)O)N1C(=O)/C(=C/c2ccc(-c3nc4ccccc4s3)o2)SC1=S` (configuration not stated)?
CtBP-E1A inh: inconclusive; Six1-Eya2 blk: -77.2*; Akt phos inh: inactive; PI4K2A block: inconclusive; PI5P4Ka inh: -10.6

What do the screens show for `CCCNC(=O)CCc1c(C)nc2nc(CNC(=O)c3ccccc3)nn2c1C`?
PI4K2A block: 0.3

What do the screens show for `COc1cc(C(=O)NCc2nnc(SCC(=O)Nc3nc4ccccc4s3)o2)cc(OC)c1OC`?
CtBP-E1A inh: -14.4; Six1-Eya2 blk: -25.7; Akt phos inh: inactive; PI4K2A block: 1.8; PI5P4Ka inh: -4.4

What do the screens show for `COC(=O)C1=C(C)N(CCCC(=O)O)C(=O)NC1c1ccc(OC)cc1` (configuration not stated)?
CtBP-E1A inh: 6.3; Six1-Eya2 blk: 1.8; Akt phos inh: inactive; PI4K2A block: -0.2; PI5P4Ka inh: -61.9*

Results for COc1cccc(OC)c1C(=O)NC(=S)N1CCCCC1c1cccnc1 (configuration not stated) ?
CtBP-E1A inh: -5.0; Six1-Eya2 blk: 3.0; Akt phos inh: inactive; PI4K2A block: -4.0; PI5P4Ka inh: -3.9

What do the screens show for `O=C(NC(C(=O)N/N=C/c1cccc2ccccc12)c1n[nH]c(=O)c2ccccc12)c1ccccc1` (configuration not stated)?
CtBP-E1A inh: -14.7; Six1-Eya2 blk: -14.1; Akt phos inh: inactive; PI4K2A block: 0.7; PI5P4Ka inh: 4.2

Results for COc1ccccc1N(C)S(=O)(=O)c1ccc(C(=O)NC2=NCCS2)cc1 ?
CtBP-E1A inh: -2.2; Six1-Eya2 blk: -0.4; Akt phos inh: inactive; PI4K2A block: -6.5; PI5P4Ka inh: -6.9

What do the screens show for `C/C(=N\NC(=O)C1CCCN(S(=O)(=O)c2ccccc2)C1)c1ccccn1` (configuration not stated)?
CtBP-E1A inh: -90.4*; Six1-Eya2 blk: -86.1*; Akt phos inh: inactive; PI4K2A block: 0.0; PI5P4Ka inh: -6.7

What do the screens show for `O=C(O)CCCN1C(=O)/C(=C/C=C/c2ccco2)SC1=S`?
CtBP-E1A inh: -3.5; Six1-Eya2 blk: inconclusive; Akt phos inh: inactive; PI4K2A block: -10.5; PI5P4Ka inh: -64.1*

Results for CCn1c(=O)cc(OCC(=O)NCCCN2CC(C)CC(C)C2)c2ccccc21 (configuration not stated) ?
CtBP-E1A inh: -1.6; Six1-Eya2 blk: 1.2; Akt phos inh: inactive; PI4K2A block: 3.4

Results for Cc1cc(C(=O)N/N=C/c2ccc([N+](=O)[O-])cc2)c2ccccc2n1 ?
CtBP-E1A inh: -11.8; Six1-Eya2 blk: -1.6; Akt phos inh: inactive; PI4K2A block: -1.1; PI5P4Ka inh: -0.3

How did CCOC(=O)c1c(C)[nH]c(C(=O)OCC(=O)NC2CCS(=O)(=O)C2)c1C (configuration not stated) do in these assays?
CtBP-E1A inh: -1.4; Six1-Eya2 blk: 0.2; Akt phos inh: -112.5%*; PI4K2A block: -1.2; PI5P4Ka inh: 11.1

What do the screens show for `CC(=O)N1CN(Cc2ccccn2)Cc2c1sc1c2CCCC1`?
CtBP-E1A inh: inconclusive; Six1-Eya2 blk: -73.6*; Akt phos inh: inactive; PI4K2A block: -3.3; PI5P4Ka inh: -2.3

How did Cc1ccc(S(=O)(=O)N(CC(O)CN(C)C)c2ccccc2)cc1 (configuration not stated) do in these assays?
CtBP-E1A inh: 1.9; Six1-Eya2 blk: 0.2; Akt phos inh: -108.5%*; PI4K2A block: 7.7; PI5P4Ka inh: -12.0

Results for O=C1NC(=S)N/C1=C/c1ccc2c(c1)OCO2 ?
Six1-Eya2 blk: 4.8; Akt phos inh: inactive; PI4K2A block: -2.3; PI5P4Ka inh: 2.6

How did CCCn1c(CN2CCN(C)CC2)nc2ccccc21 do in these assays?
CtBP-E1A inh: -10.8; Six1-Eya2 blk: -7.2; Akt phos inh: inactive; PI4K2A block: 5.8

What do the screens show for `CC(C)CC(NS(=O)(=O)c1ccc2c(c1)oc(=O)n2C)C(=O)NCCc1ccc(Cl)cc1` (configuration not stated)?
PI4K2A block: 4.1

What do the screens show for `CCCCC/C=C\C/C=C\C/C=C\CCCCC(=O)O`?
CtBP-E1A inh: -20.1; Six1-Eya2 blk: -8.4; Akt phos inh: inactive; PI4K2A block: -17.7; PI5P4Ka inh: -54.1*

What do the screens show for `COC1=C(Br)C(=O)c2nc(C)ccc2C1=O`?
CtBP-E1A inh: -13.8; Six1-Eya2 blk: inconclusive; Akt phos inh: inactive; PI4K2A block: inconclusive; PI5P4Ka inh: -68.0*

Results for CC(C)c1ccc(C2CC(=O)N3CN(Cc4ccco4)CSC3=C2C#N)cc1 (configuration not stated) ?
CtBP-E1A inh: -3.5; Six1-Eya2 blk: -3.0; Akt phos inh: inactive; PI4K2A block: -2.0; PI5P4Ka inh: -21.4

Results for COc1cccc(C=C2SC(=S)NC2=O)c1 ?
CtBP-E1A inh: 13.4; Six1-Eya2 blk: -16.5; Akt phos inh: inactive; PI4K2A block: -0.3; PI5P4Ka inh: -59.6*

What do the screens show for `COc1cc(-c2nc(=S)[nH][nH]2)cc(OC)c1OC`?
CtBP-E1A inh: 4.7; Six1-Eya2 blk: 5.8; Akt phos inh: inactive; PI4K2A block: 3.1; PI5P4Ka inh: -79.0*
